About 79,000 compounds went through this panel and 15% of them were active in at least one assay; those are over-represented in the sample as a whole. Unmarked numbers belong to inactive results. The source made the active and inactive calls. Cut-off read from the data, not from the text of the source: active = growth inhibition above about 70%; inactive = the rest.
Assays:
[1] = NCI Yeast Anticancer Drug Screen. Data for the rad50 strain (AID 155);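 note: 0% = growth of vehicle-only cultures of the same strain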; conditions: S. cerevisiae rad50 strain growth inhibition; at 50.0 µM; stronger effect = higher value
Procedure, shortened: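 Yeast carrying a defined DNA repair defect were exposed to test compounds, and growth was compared with vehicle-treated controls to give percent inhibition.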

[2] = NCI Yeast Anticancer Drug Screen. Data for the mec2-1 strain (AID 157); conditions: S. cerevisiae mec2-1 strain, at 50.0 µM, stronger effect = higher value
Procedure, shortened: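 Each compound was tested on mec2-1 yeast, a strain altered in DNA damage repair or cell cycle control. Growth inhibition is reported relative to vehicle.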

[3] = NCI Yeast Anticancer Drug Screen. Data for the sgs1 mgt1 strain (AID 161);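 note: 0% = growth of cultures given vehicle only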; conditions: S. cerevisiae sgs1 mgt1 strain, at 50.0 µM, stronger effect = higher value
Procedure, shortened: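 Genetically altered yeast, compound exposure, growth inhibition relative to vehicle.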

[4] = NCI Yeast Anticancer Drug Screen. Data for the cln2 rad14 strain (AID 165);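 note: 0% = growth equal to vehicle treated cultures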; conditions: S. cerevisiae cln2 rad14 strain, at 50.0 µM, stronger effect = higher value
Procedure, shortened: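 Test compounds were added to cln2 rad14 yeast cultures; inhibition of growth was then determined by comparison with vehicle treatment.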

[5] = NCI Yeast Anticancer Drug Screen. Data for the bub3 strain (AID 167); conditions: S. cerevisiae bub3 mutant strain, at 50.0 µM, stronger effect = higher value
Procedure, shortened: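 Compounds were applied to a genetically altered yeast strain carrying a cell-cycle control defect. Growth inhibition was scored against vehicle-treated controls.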

[6] = NCI Yeast Anticancer Drug Screen. Data for the mlh1 rad18 strain (AID 175); conditions: S. cerevisiae mlh1 rad18 strain growth inhibition; at 50.0 µM; stronger effect = higher value
Procedure, shortened: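 Inhibition values reflect reduced growth of mutant yeast versus vehicle-treated controls following compound exposure; the mutations affect DNA damage repair.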

Row | Compound | growth inhibition [1] | growth inhibition [2] | growth inhibition [3] | growth inhibition [4] | growth inhibition [5] | growth inhibition [6]
1 | CCOC(=O)/C=C/c1ccc([N+](=O)[O-])cc1 | 23.6% | 26.6% | 9.15% | 2.55% | -1.9% | -0.05%
2 | CCCCCCCCCCCCCCCCCC(=O)NCCCNCCCNC(=O)CCCCCCCCCCCCCCCCC | -10.9% | -21.4% | -12.2% | 7.55% | -17.5% | -13.6%
3 | CCCCN(CCCC)CC(O)C=O (stereo unspecified) | -7.95% | -3.95% | -0.5% | -4.85% | -8.4% | 2.95%
4 | Cc1ccccc1N=Nc1c(C)nc(N)nc1-c1ccccc1 | 1% | 8.6% | 6.2% | -12.6% | -14.5% | 12.2%
5 | Cc1ccc(S(=O)(=O)NNS(=O)(=O)c2ccc(C)cc2)cc1 | 5% | 9.6% | 26.9% | -5.95% | 12.7% | 17.2%
6 | S=C(Nc1ccccc1)NC1SNC(=Nc2ccccc2)N1c1ccccc1 (stereo unspecified) | 98.2% (active) | 99.4% (active) | 98.8% (active) | 99.3% (active) | 99.3% (active) | 99% (active)
7 | N#CCCCCCCl | -9.35% | -26.9% | 10.2% | 4.05% | -15.6% | 14.8%
8 | C[C@H]1O[C@@H](C(C)(C)C)OC(=O)[C@@H]1C(OC(=O)c1ccccc1)c1cccc2ccccc12 (stereo partly specified) | -0.1% | 3.15% | 12.1% | 25.3% | -3.45% | 8%
9 | CC1OC(OC23C(=O)CC(C)(O)CC2(O)C=CC2=C3C(=O)c3ccc(C4CC(OC5CCC(OC6CC(O)C(O)C(C)O6)C(C)O5)C(O)C(C)O4)c(O)c3C2=O)CCC1O (stereo unspecified) | 1.4% | -7.95% | 5.75% | -0.5% | -0.25% | 18.1%
10 | CCCCCCCCCCCC(=O)OCC1OC(n2cc(F)c(=O)[nH]c2=O)C(NC(=O)OCc2ccccc2)C(O)C1O (stereo unspecified) | 62.8% | 5.85% | 31.2% | 18.8% | 18.1% | 24.8%
11 | Cc1ccc(NC(=O)c2ccc(Cl)cc2)cc1 | -8.3% | 1.2% | 8.85% | 3.3% | 0% | -3.55%
12 | CCN(CC)CCc1c2c(nc3ccccc13)C(=O)c1cccnc1C2=O | 84.3% (active) | 66.3% | 84% (active) | 74.4% (active) | 79.2% (active) | -21.5%
13 | CC(C)CC(O)C(CC(=O)Nc1ccccc1)S(=O)(=O)c1ccccc1 (stereo unspecified) | -21.9% | -16.4% | -6.3% | -28.6% | -15.1% | -11.8%
14 | CCC(N)CS(=O)(=O)O (stereo unspecified) | -33.7% | -19.6% | -9.9% | -61% | -26.8% | -45.1%
15 | COc1ccc(Nc2cccc(Cl)c2)cc1 | 97% (active) | 98.2% (active) | 96.5% (active) | 95.9% (active) | 95.6% (active) | 97.8% (active)
16 | COC1=CC(=O)C(Cc2ccc3c(c2)OCO3)=CC1=O | 13.2% | 24.6% | 15.7% | -9.45% | 3.1% | 34.5%
17 | CCOC(=O)c1c(-c2ccc([N+](=O)[O-])cc2)c(/C=N\O)n(-c2ccccc2)c1C | 1.45% | 6.7% | 3.3% | -17% | -1.95% | 20%
18 | C(/C=N/NC1=NCCCN1)=N\NC1=NCCCN1 | -3.5% | -15.2% | -14.6% | 10.9% | -33.1% | -14.2%
19 | CC(=O)OC1C(=O)C2C(CC=C3CC(O)CC(O)C32C)C2CCC(C(C)C3CC(C)C(C)(C)O3)C12C (stereo unspecified) | -31.3% | -5.15% | -29.8% | -10.4% | -10.8% | -25.6%
20 | CCOC(=O)CCCCC(N)=O | -4.3% | -7.6% | -15.7% | 1.15% | 11.4% | 2.7%
21 | CC1(C)C=CC=C(C(=O)O)C=C1 | -23.1% | -24% | -34.2% | -21.4% | -13.7% | -14.7%

Row | Compound | growth inhibition [1] | growth inhibition [2] | growth inhibition [3] | growth inhibition [4] | growth inhibition [5] | growth inhibition [6]
22 | Cc1ccccc1C(c1ccccc1)C(CO)CO (stereo unspecified) | -1% | 0.15% | 2.9% | -64.3% | -5.4% | -17.4%
23 | C[CH2][Ge]([CH2]C)([CH2]C)[O]C(=O)CCC(=O)[O][Ge]([CH2]C)([CH2]C)[CH2]C | -2.1% | -2.9% | -3.7% | -66.7% | -0.45% | 14.7%
24 | CC(=O)Nc1cc(C(C)=O)ccc1O | 0.95% | -0.5% | -3.95% | -32.7% | -14% | 6.6%
25 | CC(=O)N1c2ccccc2C(C)(C)C1O (stereo unspecified) | 6.85% | 17.1% | -3.55% | -13.7% | -12.4% | 3.7%
26 | CC(=O)c1cccc(NC(=O)C(=O)C(C(=O)c2ccccc2F)C2OC(=O)c3ccccc32)c1 (stereo unspecified) | 9.2% | -7.2% | -5.45% | 3.7% | -6.2% | -4.05%
27 | CCN(CC)CC#CCCCN(CC)CC | -29.3% | -30.2% | -27.9% | 1.75% | -44.5% | -7.6%
28 | NC(=O)C(=O)c1cc(Cl)c(Cl)c(Cl)c1Cl | -12.3% | -13.5% | 12.4% | -9% | -5.15% | -4.15%
29 | CCOC(=O)c1c(NN)n[nH]c1C | 8.95% | 13.2% | 24.4% | 4% | 7.1% | 8.85%
30 | O=C1CCN2C=CC=CC2=N1 | -14.6% | -8.6% | 2.15% | -26.6% | -19% | 6.95%
31 | Cn1c(-c2ccc3c(c2)OCO3)cc(=O)c2ccccc21 | -11.2% | -17.6% | -4.9% | -4.55% | 4.85% | 0.6%
32 | c1ccc(COc2ccc3c(c2)CN(Cc2ccccc2)CO3)cc1 | -21.1% | -28.9% | 33.6% | -18.6% | 62.2% | -9.1%
33 | CC(=O)Oc1ccc(OC(C)=O)c(C(=O)O)c1 | 15.1% | -2.65% | 2.9% | -39.3% | -2.3% | 17.4%
34 | CCOC(=O)CC(C(=O)OCC)C(=O)OCC | -7.4% | -11.4% | -8.1% | -6.35% | 5.45% | -4.1%
35 | CCCCC/C(=C\c1ccccc1)C1OCC(COC(C)=O)O1 (stereo unspecified) | -37.6% | -5.8% | -2.25% | -30.2% | 40.8% | -2.6%
36 | O=C(CSc1nnc(Cc2ccccc2)o1)Nc1ccc([N+](=O)[O-])cc1 | 11.2% | 15.1% | 5.65% | 10.5% | 19% | -7.15%
37 | CC(C)=NC(C(=O)O)C(C)(C)S (stereo unspecified) | -17.6% | -15.2% | -18.1% | -12.3% | -62% | -17.1%
38 | Cc1ccc(CCCC(N)=O)cc1 | 32.1% | -0.15% | 8.85% | 4.1% | -2.15% | 2.55%
39 | Cc1ccc(Nc2nnc(Nc3ccc(C)cn3)c3ccccc23)nc1 | -10.7% | -12.4% | -4.55% | -18.8% | 4.1% | -7.95%
40 | CC1(C(=O)N2c3ccccc3C=CC2C#N)CC2C=CC1C2 (stereo unspecified) | -19.9% | 4.6% | 1.9% | 7.6% | -2.4% | -15.9%
41 | C=CCCCN(c1ccc(C(=O)OCC)cc1)S(=O)(=O)c1ccc(C)cc1 | 28.3% | -11.4% | 12.1% | 12.7% | -6.1% | 4.2%
